# In ChEMBL document CHEMBL3988442, “University of Dundee, Small-Polar-MMV Screening Library” (2021):
# Screen size: about 48,000 compounds; about 13,000 (27%) showed an effect of 50% or more. Some of the results follow.
# Test system: Wolbachia pipientis
# Test: Anti-Wolbachia Cell-Based Screen
# Format: functional
# Design: scale not given: in the data most compounds retested in dose-response had high values
# Conditions: 5 µM
row,Structure (SMILES),Percent Effect
1,COc1ccc(Oc2cccnc2)cc1CN1CCCC1,40.81%
2,COCCN1CCc2ncnc(OC(C)C)c2CC1.O=C(O)C(F)(F)F,107.2%
3,c1sc(C2CCCC2)nc1CN1CCn2c(nnc2C2CC2)C1,-0.3735%
4,Cc1ncsc1C(=O)NCCN1CCCCCC1=O,95.46%
5,CC(C)CN1C[C@@H]2OCC(=O)N(c3ccccc3)[C@@H]2C1,-2.791%
6,Cc1nc[nH]c1CN1C[C@@H]2CC[C@H](C1)N(C(=O)CCNS(C)(=O)=O)C2,-6.405%
7,Cc1[nH]ncc1C(=O)N1CCOC(c2cccs2)C1 (stereo not given),6.058%
8,Cc1ccc(C(=O)N2CCCC(C(=O)N3CCCCC3)C2)c(O)c1 (stereo not given),-5.568%
9,CCOCc1cncc2c1CCN(C(=O)c1cccc(C#N)c1)C2,8.725%
10,O=C(NC1CC1)N1CCC2(CC1)C(=O)NCCN2Cc1ccccc1.O=C(O)C(F)(F)F,-18.73%
11,CCOc1ccc(N(CCC#N)C(=O)c2ccnc(SC)c2)cc1,9.969%
12,O=C(c1ccnnc1)N1CCc2ncnc(C3CCOC3)c2CC1 (stereo not given),-19.12%
13,O=C(O)C(F)(F)F.c1ccc(CN2Cc3nccn3CC(Cn3cccn3)C2)nc1 (stereo not given),97.11%
14,CCn1c(CN(C)C)nnc1C1CCN(c2nccc(NC)n2)CC1,-2.442%
15,N#Cc1cccnc1NCc1cccnc1N1CCC(C(N)=O)CC1,-4.129%
16,CCc1cccc(NS(=O)(=O)c2cc3c(c(C(=O)O)c2)OCCO3)c1,10.09%
17,COc1ccc(Cc2ncc3c(n2)CN(C(=O)CO)C3)cc1,-17.5%
18,CN(C)c1cc(CNC(=O)c2n[nH]c(=O)c3ccccc23)ccn1,128.9%
19,CCN1CC2(CCN(CC3COCCO3)CC2)OC1=O (stereo not given),-23.81%
20,CN(Cc1ccc(-n2ccnc2)cc1)Cc1ncc[nH]1,-4.002%
21,CCCN1CCC(CNC(=O)C2(c3cc(C)cc(C)c3)CCC2)C1 (stereo not given),132%
22,COCCN1CCOCC12CCN(c1ccc(C#N)cc1)CC2.O=C(O)C(F)(F)F,1.624%
23,CCCn1cnnc1CNC(=O)CC1C(=O)NCCN1CC(C)(C)C (stereo not given),2.919%
24,CN(C)C[C@H]1C[C@@H](CO)CN(C(=O)CCc2nc(Cl)n[nH]2)C1,-2.145%
25,O=C(O)C(c1ccc2[nH]ccc2c1)N1CCN(c2cnccn2)CC1 (stereo not given),-11.7%
26,COc1cc(C(C)=O)ccc1OCCNCc1ccco1.Cl,-30.68%
27,CC(=O)c1c(F)cccc1N1CCC(NS(=O)(=O)c2ccccc2)CC1,-17.75%
28,CC(C(=O)NC1(C#N)CCCCC1)N1CCc2c(ncn2C)C1 (stereo not given),-1.256%
29,CCn1c(C2CCN(C(=O)c3cc(CC(C)C)on3)CC2)nn(C)c1=O,100.4%
30,Cc1nc2sccn2c1CNC1(c2ccccc2F)CCCC1.O=C(O)CC(O)(CC(=O)O)C(=O)O,86.58%
